The values below come from PubChem BioAssay (EPA / NIEHS).

Inconclusive results are not listed. Calls of active or inactive are those of the source. The calls were made as follows, unless noted: active = hit-call score of the fitted dose curve at least 0.9, where 1 is the maximum; inconclusive = response in the unintended direction; inactive = score below 0.9.

Assay [1] has as its target Cellular tumor antigen p53 (Homo sapiens) (UniProt P04637). The experiment in a line: TOX21_p53_BLA_p2_ratio: Tox21 HCT-116 p53 Agonism Beta-lactamase Assay, Ratio, Phase 2 (AID 2283592). In outline:
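HCT116 p53-bla; 4000 cells/well; 5 h pre-incubation; cpd in DMSO, 217-fold dilution; 16 h 37C/5% CO2; CCF4-AM 2 h RT; Ex 405, Em 460/530 ratio; DMSO = baseline; positive fitting direction.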

Assay [2] has the same target. Kind of assay: TOX21_p53_BLA_p3_ratio: Tox21 HCT-116 p53 Agonism Beta-lactamase Assay, Ratio, Phase 3 (AID 2283596). The method in brief:
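HCT116 p53-bla cells (4000/well) given compound in DMSO (217-fold dilution) after 5 h, incubated 16 h at 37C. CCF4-AM substrate 2 h at room temperature; 460/530 nm emission ratio, gain fitted against DMSO.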

For assay [3] the target is unchanged. Kind of assay: TOX21_p53_BLA_p5_ratio: Tox21 HCT-116 p53 Agonism Beta-lactamase Assay, Ratio, Phase 5 (AID 2283599). In outline: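 Beta-lactamase reporter ratio (blue 460 nm over green 530 nm, 405 nm excitation) after 2 h CCF4-AM loading, in HCT-116 cells exposed 16 h at 37 C to compounds pinned at 217-fold dilution. Increases relative to DMSO baseline scored.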

Assay [4] can be described thus: TOX21_p53_BLA_p5_viability: Viability Assessment in the Tox21 HCT-116 p53 Agonism Beta-lactamase Assay, Phase 5 (AID 2283600). The method in brief: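 4000 cells/well; 5 h pre-incubation; DMSO compounds pin-transferred, 217-fold dilution; 16 h, 37C/5% CO2; CCF4-AM 2 h RT; CellTiter-Glo 30 min RT; luminescence.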
Assay [5] addresses Cellular tumor antigen p53 (Homo sapiens) (UniProt P04637). Kind of assay: TOX21_p53_BLA_p4_ratio: Tox21 HCT-116 p53 Agonism Beta-lactamase Assay, Ratio, Phase 4 (AID 2283601). The method in brief: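 Signal is the blue/green (460nm/530nm) ratio of cleaved versus uncleaved CCF4-AM substrate, read after 2 h substrate loading. Cells were HCT116 carrying the p53-responsive beta-lactamase reporter, dosed 16 h at 37C, 5% CO2; CellTiter-Glo measured in parallel.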

Assay [6] in a line: CCTE_Harrill_HTTr_Viability_MCF7: CCTE's 6-hour Cell Viability Assessment for the High-Throughput Transcriptomics (HTTr) Platform, in MCF-7 cells cultured in DMEM + 10% fetal bovine serum, Harrill Lab (AID 2284010; active = hit-call score of the fitted dose curve at least 0.9, where 1 is the maximum; inactive = score below 0.9). The method in brief:
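MCF-7 cells in DMEM + 10% FBS, 384-well, exposed 6 h to an eight-point dilution series. Membrane integrity scored by high-content imaging of propidium iodide exclusion; bidirectional fit versus DMSO.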

Assay [7] in a line: CCTE_Harrill_HTTr_Apoptosis_MCF7: CCTE's 6-hour Apoptosis Assessment for the High-Throughput Transcriptomics (HTTr) Platform, in MCF-7 cells cultured in DMEM + 10% fetal bovine serum, Harrill Lab (AID 2284011; active = hit-call score of the fitted dose curve at least 0.9, where 1 is the maximum; inactive = score below 0.9). The method in brief:
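MCF-7 (DMEM + 10% FBS), 384-well; 8-pt dilution series, 6 h chemical exposure; caspase-3/7 activation via CellEvent Caspase 3/7 Green, HCI; bidirectional fit vs DMSO.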

Assay [8] is described as follows: CCTE_Harrill_HTTr_CellCount_MCF7: CCTE's Cell Proliferation Assessment for the High-Throughput Transcriptomics (HTTr) Platform, Harrill Lab (AID 2284012).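 Also: cells exposed to compound for six hours; intended direction is loss of nuclei count meaning fewer cells.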 The method in brief: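 MCF7 cells exposed 6 hours to an eight-point dilution series; Hoechst-stained nuclei counted by high-content imaging. Bidirectional curve fitting against DMSO baseline.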
Assay [9] can be described thus: STM_H9_OrnCyssISnorm_ratio: Stemina devTOX quickPredict H9 human embryonic stem cell (hESC)-based Assay for Ornithine (ORN):Cystine (CYSS) Ratio (AID 2283714). In outline:
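Steps: H9 hESCs in pluripotent state dosed 72h, medium plus compound renewed every 24h; conditioned medium from the final 24h deproteinized in 40% acetonitrile; ORN and CYSS quantified by UPLC-HRMS with C13 spike-ins; ratio relative to vehicle.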

Cellular tumor antigen p53 (Homo sapiens), sequence (P04637 whole entry, looked up): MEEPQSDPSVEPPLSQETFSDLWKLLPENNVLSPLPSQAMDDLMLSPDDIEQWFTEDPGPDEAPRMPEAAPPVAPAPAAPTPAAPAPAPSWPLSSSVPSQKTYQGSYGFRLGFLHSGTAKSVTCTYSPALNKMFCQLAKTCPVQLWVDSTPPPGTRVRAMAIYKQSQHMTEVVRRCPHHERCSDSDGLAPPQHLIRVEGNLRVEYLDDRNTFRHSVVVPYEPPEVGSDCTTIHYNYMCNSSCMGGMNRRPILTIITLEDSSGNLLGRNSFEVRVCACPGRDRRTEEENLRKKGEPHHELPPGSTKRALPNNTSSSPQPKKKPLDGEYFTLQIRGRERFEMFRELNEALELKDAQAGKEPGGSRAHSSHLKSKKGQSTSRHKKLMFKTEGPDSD

Take `NC(=O)CC[C@@H](N)C(=O)O`: the result in [1], in assay [2], in assay [3], in [4] and in assay [5] was inactive.
Regarding `NS(=O)(=O)c1cc2c(cc1Cl)NC(C(Cl)Cl)NS2(=O)=O` (stereo not given), the result in assay [1], in assay [2], in [3], in assay [4] and in [5] was inactive.
For the compound `C[C@@](Cc1ccc(O)c(O)c1)(NN)C(=O)O`, the result in assay [1], in assay [2], in assay [3] and in assay [4] was inactive.
For `CC(C)(C)C(=O)OCC(=O)[C@H]1CC[C@H]2[C@@H]3CCC4=CC(=O)CC[C@]4(C)[C@H]3CC[C@]12C`, the result in assay [1], in assay [2], in assay [3], in assay [4] and in assay [5] was inactive.
For `Cc1cnc(C)c(C)n1`, the result in assay [1], in assay [2], in assay [3], in assay [4] and in assay [5] was inactive.
With `Cc1ncc(COP(=O)(O)O)c(CN)c1O`, the outcome in [1], in assay [2], in assay [3], in assay [4] and in assay [5] was inactive.
Consider `C=CC(=O)OCCOCC(CC)(COCCOC(=O)C=C)COCCOC(=O)C=C`, for which the result in assay [1], in assay [2], in assay [3] and in assay [4] was inactive.
Consider `NC(=O)Cc1cccc2ccccc12`, for which the result in [1], in assay [2], in assay [3], in assay [4] and in assay [5] was inactive.
Take `CC(C)OC(=O)CCC(=O)OC(C)C`: the result in assay [1], in assay [2], in assay [3], in assay [4] and in [5] was inactive.
Consider `NS(=O)(=O)c1cc(-c2nn[nH]n2)c(NCc2cccs2)cc1Cl`, for which the result in assay [1], in assay [2], in [3] and in assay [4] was inactive.
Turning to `CC[C@]1(O)C[C@H]2CN(CCc3c([nH]c4ccccc34)[C@@](C(=O)OC)(c3cc4c(cc3OC)N(C=O)[C@H]3[C@@](O)(C(=O)OC)[C@H](OC(C)=O)[C@]5(CC)C=CCN6CC[C@]43[C@@H]65)C2)C1`, the AC50 in assay [1] was 11.2 nM (active); in assay [2] it was 2.09 nM (active); in assay [3], 4.86 nM (active); in [5], 18.4 nM (active). The compound was called inactive in assay [4].
For `CC(C)c1ncc([N+](=O)[O-])n1C`, the outcome in assay [1], in [2], in assay [3] and in [4] was inactive.
As to `CCOC(=O)c1ccc(I)cc1`, the outcome in assay [1], in [2] and in [3] was inactive.
Consider `O=[N+]([O-])c1ccc(Oc2ccc([N+](=O)[O-])cc2)cc1`, for which the result in [1], in assay [2], in assay [3] and in assay [4] was inactive.
As to `CN1c2c(nc(N)[nH]c2=O)NCC1CNc1ccc(C(=O)NC(CCC(=O)O)C(=O)O)cc1` (stereo not given), the outcome in assay [1], in assay [2], in assay [3], in assay [4] and in assay [5] was inactive.
As for `O=C(O)COc1ccccc1/C=N/NC(=O)c1ccncc1`, the result in [1], in assay [2], in [3], in [4] and in [5] was inactive.
On to `CNCC(=O)N[C@@H](CCCN=C(N)N)C(=O)N[C@H](C(=O)N[C@@H](Cc1ccc(O)cc1)C(=O)N[C@H](C(=O)N[C@@H](Cc1cnc[nH]1)C(=O)N1CCC[C@H]1C(=O)N[C@@H](C)C(=O)O)C(C)C)C(C)C`, for which the outcome in [1], in [2] and in [3] was inactive.
In the case of `NC(=O)c1ccc[n+]([C@@H]2O[C@H](COP(=O)([O-])OP(=O)(O)OC[C@H]3O[C@@H](n4cnc5c(N)ncnc54)[C@H](O)[C@@H]3O)[C@@H](O)[C@H]2O)c1`, the outcome in assay [1], in assay [2] and in assay [3] was inactive.
As to `CC(=O)OCC(=O)[C@@]1(O)CC[C@H]2[C@@H]3CCC4=CC(=O)CC[C@]4(C)C3=CC[C@@]21C`, the result in assay [1], in [2], in assay [3], in [4] and in assay [5] was inactive.
As for `CC(=O)c1ccc(Cl)c(Cl)c1Cl`, the outcome in assay [1], in assay [2], in assay [3] and in [4] was inactive.
On to `C[C@]12CC[C@@H]3c4ccc(OC(=O)c5ccccc5)cc4CC[C@H]3[C@@H]1CC[C@@H]2O`, for which the outcome in assay [1], in [2], in assay [3] and in assay [4] was inactive.
`COc1cc(C(=S)N2CCOCC2)ccc1O`: the outcome in [1], in assay [2], in assay [3], in [4] and in assay [5] was inactive.
As for `CN(C)CCN(Cc1ccccc1)c1ccccn1`, the outcome in [1], in assay [2] and in assay [3] was inactive.
With `CCCCCCCC/C=C\CCCCCCCC(=O)OC`, the result in assay [1], in assay [2], in assay [3], in assay [4], in [5] and in assay [6] was inactive. The result in assay [7] and in assay [8] was inactive.
Consider `NC(=O)OC[C@@H]1[C@H](NC(=O)/C(=N\OCC(=O)O)c2csc(N)n2)C(=O)N1S(=O)(=O)O`, for which the result in assay [1], in assay [2], in [3], in assay [4] and in [5] was inactive.
As for `NC1CCN(c2nc3c(cc2F)c(=O)c(C(=O)O)cn3-c2ccc(F)cc2F)C1` (stereo not given), the result in [1], in [2] and in assay [3] was inactive.
For the compound `CC(C)NC[C@@H](O)COc1cccc2ccccc12`, the result in assay [1], in assay [2], in assay [3] and in assay [4] was inactive.
Consider `CN(CCOc1ccc(NS(C)(=O)=O)cc1)CCc1ccc(NS(C)(=O)=O)cc1`, for which the result in [1] and in assay [2] was inactive. The AC50 in assay [3] was 37700 nM (active).
`NC1[C@H]2CN(c3nc4c(cc3F)c(=O)c(C(=O)O)cn4-c3ccc(F)cc3F)C[C@@H]12` (stereo not given in full): the AC50 in assay [1] was 30400 nM (active); in [2], 27300 nM (active). Moreover, the outcome in assay [3] and in [5] was inactive.
In the case of `O=Cc1ccc(F)c(Br)c1`, the result in assay [1], in assay [2], in [3] and in assay [5] was inactive.
On to `NC(=O)c1ccccc1[N+](=O)[O-]`, for which the outcome in [1], in assay [2], in assay [3] and in assay [5] was inactive.
For `O=C(c1ccccc1)C1(O)CCCCC1`, the result in assay [1], in assay [2], in assay [3], in [5], in assay [9] and in [6] was inactive. In addition, the result in [7] and in [8] was inactive.
`CC(CN1c2ccccc2Sc2cccnc21)N(C)C` (stereo not given): the outcome in assay [1], in [2], in assay [3] and in assay [5] was inactive.
For the compound `CCCCc1ccc2nc(NC(=O)OC)[nH]c2c1`, the result in assay [1], in assay [3] and in assay [5] was inactive. For the same compound, the AC50 in [2] was 40.8 nM (active).
With `CN1CCN(c2c(F)cc3c(=O)c(C(=O)O)cn4c3c2SCC4)CC1`, the outcome in assay [1], in [2], in [3] and in assay [5] was inactive.
